This passage reports inhibition results from PubChem BioAssay AID485317 (Broad Institute, 2010).

SMILES strings stand for the structures. Hit rate of the full screen: of about 290,000 compounds, about 11,000 (3.8%) were called active. This is one part of a sample in which actives are shown more often than they occur. Values without a mark were called inactive.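 The calls were made as follows: active = mean replicate inhibition above about 79%, with every replicate also reaching it (limit read from the data); inconclusive = only one of the two criteria met; inactive = mean below limit and not every replicate reaching it.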

The target in the experiment is FAD-linked sulfhydryl oxidase ALR (Homo sapiens) (UniProt P55789). Nature of the experiment: ALR-catalysed DTT oxidation blockers – biochemical, H2O2 detection, HRP-luminol luminescence, single point, primary screen (AID 485317). The note with it: purified ALR, stronger effect = higher value, concentration not given here.
Chain of FAD-linked sulfhydryl oxidase ALR (Homo sapiens) (P55789 whole entry, looked up): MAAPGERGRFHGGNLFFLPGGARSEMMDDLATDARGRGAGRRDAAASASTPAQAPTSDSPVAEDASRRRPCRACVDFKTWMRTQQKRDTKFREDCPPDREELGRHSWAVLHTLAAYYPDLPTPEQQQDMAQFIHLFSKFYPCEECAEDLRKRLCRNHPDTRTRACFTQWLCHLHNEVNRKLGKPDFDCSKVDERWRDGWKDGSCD
Consider `COc1ccc(NC(=O)CSc2nnc(Cc3ccccc3)c(=O)n2N)cc1`, for which the inhibition is 98.6% (active).

As for `O=C(CNC(=O)C12CC3CC(CC(C3)C1)C2)OCC(=O)N1CCCCC1`, the inhibition was -2.51%.

Regarding `COc1ccc(NC2CCCN(C(=O)c3ccncc3)C2)cc1` (configuration not stated), the inhibition is 95.8% (active).

For the compound `C=CCNC(=O)C1CC2c3ccccc3C1c1ccccc12` (configuration not stated), the inhibition was -7.82%.

For the compound `Cc1ccc(NC(=O)CSCC(=O)NC2CCCCC2)cc1`, the inhibition was -3.3%.

On to `CCN(CC)S(=O)(=O)c1ccc(N2CCCC2)c(NC(=O)c2ccc([N+](=O)[O-])o2)c1`, for which the inhibition was -36.7%.

As to `O=C(NCCS(=O)(=O)N1CCN(c2ccccc2)CC1)c1ccco1`, the inhibition was 4.33%.

For the compound `COc1ccc(NS(=O)(=O)c2ccc(C)c(C(=O)N(C)Cc3ccc(OC)cc3OC)c2)cc1`, the inhibition is -17.9%.

Regarding `Nc1scc(-c2ccncc2)c1Cl`, the inhibition is 98.8% (active).

Regarding `O=C(C[C@@H]1C/C=C\CCC(=O)OC[C@@H]2CCCN2C1=O)NCCO`, the inhibition was 2.95%.

On to `COc1cccc(C2SCC(=O)N2c2cccc(C)c2)c1OC` (configuration not stated), for which the inhibition is -42.2%.

On to `Cc1nc2cc(NC(=O)NC3CC3)ccc2n1C`, for which the inhibition was 50.8%.

For the compound `COc1ccc(/C=N/NC(=O)c2ccncc2)cc1CN1CCCc2ccccc21`, the inhibition is 93.5% (active).

For the compound `Cc1cccc(N=C2NC(=O)/C(=C/c3cn(C)c4ccccc34)S2)c1`, the inhibition was -1.56%.

`COc1ccccc1C(=O)NC(CCSC)C(=O)N1CCN(C/C=C/c2ccccc2)CC1` (configuration not stated): the inhibition is -15.9%.

Take `O=C(CN1C(=O)CSC1=O)N1CCCC(Nc2ccc(F)cc2)C1` (configuration not stated): the inhibition is 99.1% (active).

As to `O=C(NCc1ccc2c(c1)OCO2)c1c(-c2ccsc2)sc2ccccc12`, the inhibition is 3.11%.

For the compound `COCCNC(=S)N(CCc1c(C)[nH]c2ccc(C)cc12)Cc1cccnc1`, the inhibition is 90.7% (active).

As for `CCOC(=O)N1CCN(C(=O)c2cc3c(-c4ccc(Cl)cc4)nn(C)c3s2)CC1`, the inhibition was 72.2%.

As for `Cc1nc2ccccc2n1CC(=O)N/N=C/c1cccnc1`, the inhibition was -8.97%.

As for `CC(C)(C)Cc1nnc(NC(=O)c2cc(-c3ccccc3)nc3ccccc23)s1`, the inhibition is 3.63%.

For the compound `CC(C)NC(=O)c1ccc(Cl)cc1Cl`, the inhibition was -6.81%.

As for `FC(F)(F)c1nnc2sc(-c3ccco3)nn12`, the inhibition was -7.15%.

Consider `O=C(COC(=O)c1ccc(F)cc1)Nc1ccc2c(c1)OCO2`, for which the inhibition was -9.08%.

`O=C1CSC(c2ccccc2)N1c1nc(-c2ccc(Cl)cc2Cl)cs1` (configuration not stated): the inhibition is -3%.

Consider `COc1ccc(-c2cc3ncccc3cn2)cc1`, for which the inhibition is 23.1%.

For the compound `CC(OC(=O)c1ccc(-n2cnnn2)cc1)C(=O)NCc1ccccc1` (configuration not stated), the inhibition is 0.686%.

Regarding `COc1ccccc1NC(=O)CSc1nc2sc3c(c2c(=O)n1-c1ccccc1)CCN(C)C3`, the inhibition is 99% (active).

Consider `O=C(CC1SC(N2CCOCC2)=NC1=O)Nc1ccccc1F` (configuration not stated), for which the inhibition was -2.71%.

For `COc1ccc(NC(=O)Nc2ccc3c(c2)C(=O)N([C@H](C)CO)C[C@H](C)[C@@H](CN(C)C(=O)Nc2ccc4c(c2)OCO4)O3)cc1`, the inhibition is -7.46%.

For `CC(OC(=O)c1ccc([N+](=O)[O-])cc1)C(=O)NCC1CCCCC1` (configuration not stated), the inhibition was -1.04%.

Consider `CSc1ccc(S(=O)(=O)NCC(=O)OCC(=O)NC2(C#N)CCCCC2)cc1[N+](=O)[O-]`, for which the inhibition is -5.06%.

Regarding `O=C(N/N=C/c1c[nH]c2ccccc12)c1ccccc1O`, the inhibition is 41.8%.

`COC(=O)c1cccc(C(=O)N2CCC(CCC(=O)NCc3ccc(F)cc3)CC2)c1`: the inhibition is -3.28%.

In the case of `CC(=O)Nc1ccc(S(=O)(=O)NCCC(=O)N2CCN(c3ccccc3Cl)CC2)cc1`, the inhibition was 0.296%.

For `O=C(CN1CCOCC1)Nc1cc(Cl)ccc1Cl`, the inhibition was -11.6%.

`O=[N+]([O-])c1cccc(Nc2c3ccccc3nc3ccccc23)c1`: the inhibition is -6.1%.

Consider `CC(C)C1N=C2c3ccccc3N=C(SCC(=O)c3ccc(O)c(O)c3)N2C1=O` (configuration not stated), for which the inhibition was 99.7% (active).

As for `COc1ccccc1NC(=O)CCN1CCN(c2ccc(Cl)cc2)CC1`, the inhibition is 89.1% (active).

As for `Cc1cccc(N2CCN(C(c3ccccc3)c3nnnn3CC3CCCO3)CC2)c1C` (configuration not stated), the inhibition is -2.29%.

`CCc1ccc(NC(=O)CN2C(=O)COc3ccc(S(=O)(=O)N4CCCC4)cc32)cc1`: the inhibition is -3.09%.

For the compound `Cc1noc(C)c1C(=O)OC(C)C(=O)Nc1ccc2c(c1)OCO2` (configuration not stated), the inhibition was -0.736%.

Take `Cn1nnnc1SCC(=O)Nc1sccc1C(N)=O`: the inhibition is 23.5%.

`Cc1ccn2c(=O)nc(SCC(=O)NCc3ccc4c(c3)OCO4)nc2c1`: the inhibition is -1.9%.

Take `Cc1nc2ccc(C(=O)N/N=C/c3ccc(O)cc3)cc2[nH]1`: the inhibition was 99% (active).

For the compound `COc1ccc(CNC2CCCCC2)cc1`, the inhibition was -5.38%.

`COc1ccc(C2=Nn3c(nnc3-c3ccccc3OC)SC2)cc1OC1CCCC1`: the inhibition was 0.67%.

As for `O=C(c1cnccn1)N1CCN(S(=O)(=O)c2cccc(Cl)c2)CC1`, the inhibition is -2.25%.

Turning to `CC1CN(C(=O)COC(=O)c2cccc(NS(=O)(=O)c3ccccc3)c2)CC(C)O1` (configuration not stated), the inhibition was 2.21%.

Turning to `COc1ccccc1C(=O)COC(=O)CSCC(=O)Nc1cc(C)on1`, the inhibition was 1.76%.

Consider `COc1ccc(CNc2nc(NCc3ccc(OC)cc3)c3ncn(C4CCCC4)c3n2)cc1`, for which the inhibition was 2.44%.

For `Cc1cc(=O)[nH]c(N/N=C/c2c(C)nn(-c3ccccc3Cl)c2Cl)n1`, the inhibition was 24.5%.

Take `Cc1nc2ncnn2c(C)c1CCC(=O)N1CCN(C(=O)c2ccco2)CC1`: the inhibition is 0.394%.

In the case of `CC(C)C(NC(=O)c1c(F)cccc1F)C(=O)NNC(=O)c1ccccc1` (configuration not stated), the inhibition was -7.7%.

For `CC(NCC(=O)Nc1ccccc1C(=O)NC1CC1)c1ccccc1Cl` (configuration not stated), the inhibition is -6.65%.

On to `O=C(O)c1ccccc1C(=O)NC1=NN(c2ccccc2)CC1`, for which the inhibition was 98.4% (active).

As to `O=C(COc1ccccc1)Nc1cc2c3c(c1)CC(=O)N3CCC2`, the inhibition is -6.99%.

`O=C(/C=C/c1ccccc1)c1ccoc1`: the inhibition was 13.2%.

For the compound `O=C(NCC1CCCO1)c1cc(-c2ccccc2)nc2ccccc12` (configuration not stated), the inhibition is -3.93%.

As to `CC(CC(=O)N1CCN(c2ccccc2)CC1)c1ccccc1` (configuration not stated), the inhibition was 98.4% (active).

On to `CSc1ncccc1C(=O)Nc1ccc2c(c1)OCO2`, for which the inhibition was -7.77%.

For the compound `CCCCn1nc(C(=O)Nc2cccc(C(=O)NC3CC3)c2)c2ccccc2c1=O`, the inhibition was -0.223%.

Regarding `C=CC[C@@H](CC(=O)N[C@@H](CO)Cc1ccccc1)C(=O)NCCOC(=O)[C@@H](CC=C)CC(=O)OC(C)(C)C`, the inhibition is 0.56%.

As for `Cc1cc(SCC(=O)c2ccccc2)nc(SCC(=O)c2ccccc2)n1`, the inhibition was 1.19%.

Turning to `O=C(/C=C/c1ccc(F)cc1)NCCNC(=O)/C=C/c1ccc(F)cc1`, the inhibition is -1.46%.

Turning to `S=c1[nH]nc(NCCc2ccccc2)s1`, the inhibition was 95.1% (active).

In the case of `C/C(=C/c1ccccc1)C(=O)N1CCN(c2ccccc2)CC1`, the inhibition is 44%.

As to `COc1ccc(S(=O)(=O)N(C)C[C@@H]2Oc3ccc(NC(=O)Nc4c(C)noc4C)cc3C(=O)N([C@H](C)CO)C[C@@H]2C)cc1`, the inhibition is -1.21%.

Regarding `COc1ccccc1C(=O)NCC(=O)NCCSc1ccc(Br)cc1`, the inhibition is -5.14%.

For the compound `COCCNC(=O)COc1ccc(C)c(C)c1`, the inhibition was 11.4%.

Consider `COC(C/C=C/C(=O)[C@@H](C)OCc1ccccc1)OC`, for which the inhibition was 55.7%.

Turning to `CCc1ccc(NC(=O)CSc2nc3ccccc3c(=O)n2CCN2CCOCC2)cc1`, the inhibition was 98.6% (active).

In the case of `COc1ccc(COC(=O)N/N=C(\C)CC(=O)Nc2ccc(Cl)cc2)cc1`, the inhibition was -4.07%.

Turning to `O=C(CN1CCN(c2ccc(Cl)cc2)CC1)N1CCCC1`, the inhibition is 97.8% (active).

In the case of `CC1(C)O[C@H]2CC(=O)OCC23[C@H]2CC[C@@]4(C)[C@H](c5ccoc5)OC(=O)[C@H]5O[C@]54[C@]2(C)C(=O)C[C@@H]13` (some centres not stated), the inhibition was -10.7%.

For the compound `COc1cc(/C=N/NC(=O)CCc2n[nH]c(=O)[nH]c2=O)ccc1O`, the inhibition is 99.3% (active).

Take `CCN(CC(=O)Nc1cc(Cl)ccc1C)C(=O)Cn1c(=O)cnc2ccccc21`: the inhibition was 0.937%.

On to `Cc1cccc(-c2nc(Nc3ccc(O)cc3)c3ccccc3n2)c1`, for which the inhibition was 6.09%.

Turning to `CC(C)CC(CC(C)C)=NNC(=O)c1ccc(CSc2nncn2C)cc1`, the inhibition is 98.2% (active).

With `O=C(CSC1=Nc2ccccc2C2=NC(c3ccccc3)C(=O)N12)NCC1CCCO1` (configuration not stated), the inhibition was -17.3%.

Take `COc1ccc(/C=C2\SC(=O)N(CCC(=O)NC3CCS(=O)(=O)C3)C2=O)cc1` (configuration not stated): the inhibition is -3.27%.

In the case of `O=C1CCC/C=C/C[C@@H](CC(=O)N(CCO)Cc2ccccc2)C(=O)NC[C@H](c2ccccc2)O1`, the inhibition was 0.972%.

Regarding `O=[N+]([O-])c1ccccc1/C=C/CN1CCC(O)CC1`, the inhibition was -20.9%.

`O=C(CN1CCN(c2ccccc2O)CC1)NC(=O)NCc1ccccc1`: the inhibition was 13.1%.

`CN(C(=O)c1cccc(NC(=O)Cc2ccc([N+](=O)[O-])cc2)c1)C1CCC1`: the inhibition was -1.83%.

As for `Cc1ccc2nc(/C(C#N)=C\c3ccc(OC(=O)c4cccs4)cc3)[nH]c2c1`, the inhibition was -13.7%.

For `O=C1CCCCN1CCCC(=O)N1CCCC(Nc2ccc(F)cc2)C1` (configuration not stated), the inhibition was 17.9%.

In the case of `Cc1nc2ccccn2c(=O)c1NC(=O)c1cccs1`, the inhibition is -1.56%.

On to `Cc1nc2cc(NCc3cccs3)ccc2n1C`, for which the inhibition was 84% (active).

As to `CCC(CO)Oc1cc(NC(=O)c2ccc(Cl)cc2)c2ncn(C(C)C)c2c1` (configuration not stated), the inhibition was -2.2%.

On to `CC1CCN(C(=O)CCNC(=O)c2ccccc2)CC1`, for which the inhibition is 0.139%.

With `Cc1cc(Nc2ccccc2)n(CCC#N)n1`, the inhibition was 98.6% (active).

Usually inhibition stands for the relative decrease from the control value, in per cent.
